# Laboratory results as given in PubChem BioAssay (Tox21).
# Inconclusive results are not listed. A call without a number means that no potency is given here. A number with no mark means an inactive call. Calls of active or inactive are those of the source. The call rests on the fitted dose curve; in most records, active means well fitted cell-killing curve with a large enough effect in the repeat runs; inconclusive means weak or mixed curves, or effect the other way; inactive means flat fitted curve, though single readings scatter.
# Experiment: qHTS RealTime-Glo MT Cell Viability Assay in HEK293 cells - 8 hour (AID 1224887); further: nearly all actives have a fitted effect of over 50% in size; on activity change, negative = cytotoxicity: top concentration of the series differs between compounds
# Details: RealTime-Glo luminescence; series mostly up to 76.8 µM
# In short: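 HEK293 + NanoLuc + prosubstrate, 600 cells/well; 5 h, 37 C/5% CO2; compound 23 nL in DMSO by pintool; 37 C; luminescence read at 0, 8, 16, 24, 32 and 40 h time points.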
# Potency means the concentration at half of the fitted maximal effect.
Structure (SMILES),Potency,"activity change, negative = cytotoxicity"
Cc1ccc(Cl)c(Nc2ccccc2C(=O)O)c1Cl,inactive,–
Cc1cc(=O)c2c(O)c3c(O)cc(=O)c4c3c3c(cc(O)c1c23)C(C)(C)C=4O,–,3.53% [at 15.8 µM]
NC1[C@H]2CN(c3nc4c(cc3F)c(=O)c(C(=O)O)cn4-c3ccc(F)cc3F)C[C@@H]12 (some centres undefined),inactive,–
CCOC(=O)c1ccc(O)c(O)c1,inactive,–
CCCCCCCCOc1ccc(C(=O)O)cc1,inactive,–
CC1CC(OC(=O)C(O)c2ccccc2)CC(C)(C)N1C (centres undefined),inactive,–
CC(C)(C)C(=O)C(=O)O,inactive,–
CCC1(CO)COCOC1,inactive,–
CC[C@]1(O)C[C@H]2CN(CCc3c([nH]c4ccccc34)[C@@](C(=O)OC)(c3cc4c(cc3OC)N(C=O)[C@H]3[C@@](O)(C(=O)OC)[C@H](OC(C)=O)[C@]5(CC)C=CCN6CC[C@]43[C@@H]65)C2)C1,inactive,–
OC(CCN1CCCC1)(c1ccccc1)C1CCCCC1 (centres undefined),inactive,–
O=C1c2ccccc2C(=O)C1(O)O,inactive,–
Nc1nnc(-c2ccc([N+](=O)[O-])o2)o1,inactive,–
Oc1ccc(Cl)c2cccnc12,inactive,–
CCCCCCCC/C=C\CCCCCCCCO,inactive,–
O=C(OCC(O)CO)c1ccccc1Nc1ccnc2cc(Cl)ccc12 (centres undefined),8.49 µM (active),–
Nc1nc2ccc([N+](=O)[O-])cc2s1,inactive,–
CC(CC1c2ccccc2CCc2ccccc21)CN(C)C (centres undefined),inactive,–
C[C@H]1C[C@H](O)c2ccsc2S1(=O)=O,inactive,–
CO/N=C(/C(=O)N[C@@H]1C(=O)N2C(C(=O)O)=C(COC(N)=O)CS[C@H]12)c1ccco1,inactive,–
